In PubChem BioAssay AID1117359 (Southern Research Institute, 2015):
About 460 (31%) of roughly 1,500 compounds were called active.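 Rule for the calls: active = viability at or below 80% at any tested concentration, marking the compound as toxic; inactive = the rest.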 These entries were drawn from the full list. Measured potencies and affinities stand elsewhere.

Experiment: THP-1 cell cytotoxicity, dose response, cytotoxicity control for Vif-APOBEC3G degradation inhibitor project, THP-1 cells (AID 1117359)
Settings: THP-1 viability, CellTiter-Glo luminescence, 72 h; series mostly up to 40 µM

| SMILES | outcome |
| --- | --- |
| CCOc1ccc(-n2c(SCC(N)=O)nnc2-c2cccnc2)cc1 | inactive |
| CN(Cc1cccs1)C(=O)Cn1cnc2ccccc2c1=O | inactive |
| O=C(NCCc1ccccc1)c1ccc2nc(-c3ccco3)c(-c3ccco3)nc2c1 | inactive |
| O=C1CC(NCc2ccco2)C(=O)N1CCc1ccccc1 (stereo not drawn) | inactive |
| Cc1c(F)cccc1NC(=O)CCCCCC1NC(=O)NC1C (stereo not drawn) | inactive |
| CCN1C[C@@H]2[C@@H]3C(=O)N(Cc4ccccc4)C(=O)[C@@H]3[C@](C)(C(=O)OC)N2C1=NC1CCCCC1 | inactive |
| CO[C@H]1C=CO[C@@]2(C)Oc3c(C)c(O)c4c(O)c(c(C=NN5CCN(C)CC5)c(O)c4c3C2=O)NC(=O)C(C)=CC=C[C@H](C)[C@H](O)[C@@H](C)[C@@H](O)[C@@H](C)[C@H](OC(C)=O)[C@@H]1C | inactive |
| CSc1ccc(CN(C)CC(=O)NC(=O)NCCC2=CCCCC2)cc1 | inactive |
| CC1(OC(=O)C2CCCC2)C(=O)C=C2C=C(c3ccsc3)OC=C2C1=O (stereo not drawn) | inactive |
| CC1(CCl)N([O-])C2=C(CCCC2)[N+]1=O (stereo not drawn) | inactive |
| O=C(NN=C1CCCCCC1)c1cccnc1 | inactive |
| O=C(N/N=C/c1cccnc1)c1cc(O)c(O)c(O)c1 | inactive |
| Cc1cc(C)n(CC(=O)NNC(=O)c2ccc(NC(=O)CC#N)cc2)n1 | inactive |
| CN(C)c1ccc(N/C=C/C(=O)c2ccco2)cc1 | inactive |
| Nc1cc(N)nc(SCc2cc([N+](=O)[O-])cc3c2OCOC3)n1 | inactive |
| Cc1ccc(N/N=C/c2c(C)c(C#N)c(=O)n(C)c2O)cc1C | inactive |
| Cn1ccnc1Sc1ccc(/C=N/NC(=O)c2ccccc2O)cc1[N+](=O)[O-] | inactive |
| O=S(=O)(c1ccc(NC(=S)N/N=C/c2ccc(O)c(O)c2)cc1)N1CCOCC1 | inactive |
| O=C1C(=Cc2ccco2)CCCC1=Cc1ccco1 | inactive |
| O=C(COC(=O)COc1ccc(Cl)cc1Cl)NC1CCCCCC1 | inactive |
| CN1CCN(C(=O)/C(=C/c2ccc(F)cc2)NC(=O)c2ccccc2)CC1 | inactive |
| O=C(Cc1c(F)cccc1Cl)NNC(=O)c1ccccc1Cl | inactive |

| SMILES | outcome |
| --- | --- |
| COc1ccc2nc(-c3ccccc3)cc(C(=O)OCC(=O)N3CC(C)OC(C)C3)c2c1 (stereo not drawn) | inactive |
| O=C(c1coc(=O)c(Br)c1)N1CCCc2ccccc21 | inactive |
| CCCCN(C(=O)c1ccccc1OCc1ccc(F)cc1)c1c(N)n(CC(C)C)c(=O)[nH]c1=O | inactive |
| COc1ccc(S(N)(=O)=O)cc1C(=O)OCC(=O)NC(C)(C#N)C1CC1 (stereo not drawn) | inactive |
| CCc1ccc(N2C(=O)Cc3c2nc(N)c(C#N)c3N)cc1 | inactive |
| COC(=O)c1ccccc1NC(=O)c1noc2c1CCC2 | inactive |
| CC(C)(C)c1ccc(S(=O)(=O)N2CCCCC2)cc1 | inactive |
| O=C(CN1CCN(S(=O)(=O)c2ccc(F)cc2)CC1)c1ccc(O)c(O)c1 | inactive |
| O=C(CCS(=O)(=O)c1ccc(Br)cc1)N1CCN(c2ccc(F)cc2)CC1 | inactive |
| CC(=O)Nc1ccc(NC(=O)C(C)OC(=O)CC23CC4CC(CC(Br)(C4)C2)C3)cc1 (stereo not drawn) | inactive |
| CC(=O)OC1OCCOC1NC(=S)Nc1ccc(C)cc1 (stereo not drawn) | inactive |
| CC(C)(C)NCCCCOc1ccc(F)cc1 | inactive |
| COC/C=C/C1=CC2=CC(=O)C(C)(OC(=O)c3ccco3)C(=O)C2=CO1 (stereo not drawn) | inactive |
| COc1ccc2nc(NNC(=O)c3cc(=O)c4ccccc4o3)sc2c1 | inactive |
| O=C(c1cc2ccccc2o1)N1CC=C(c2ccccc2)CC1 | inactive |
| O=c1c(N=Nc2ccc(O)cc2)c(-c2ccccc2)[nH]n1-c1ccc([N+](=O)[O-])cc1 | inactive |
| CC1(OC(=O)CCc2ccccc2)C(=O)C=C2C=C(c3ccsc3)OC=C2C1=O (stereo not drawn) | inactive |
| CCOC(=O)C1(Cc2ccc(OC)cc2)CCN(C(=O)Cc2cccnc2)CC1 | inactive |
| CCOc1ccc(-n2c(SCC(=O)Nc3cc(C)on3)nnc2-c2c[nH]c3ccccc23)cc1 | inactive |
| O=C(CC(=O)NN=Cc1ccc2c(c1)CCC2)NN=Cc1ccc2c(c1)CCC2 | inactive |
| COc1cc2ccccc2nn1 | inactive |
| C/C(=N\NC(=O)c1ccc(NS(=O)(=O)c2cccs2)cc1)c1ccccc1 | inactive |

| SMILES | outcome |
| --- | --- |
| CCN1CCN(C(=O)C2COc3ccccc3O2)CC1 (stereo not drawn) | inactive |
| O=C(COC(=O)c1ccc(NS(=O)(=O)c2cccs2)cc1)NCc1ccco1 | inactive |
| O=C(O)CCc1ccc(-c2cccs2)n1-c1ccc(C(=O)O)cc1 | inactive |
| O=C(c1ccc(=O)oc1)N1CCCc2ccccc21 | inactive |
| O=C(Cc1ccccn1)c1ccncc1 | inactive |
| Cc1cc(O)ccc1-c1cnc2ccccc2n1 | inactive |
| Cc1cc(/C=C2\SC(=S)NC2=O)c(C)n1-c1ccc(O)cc1 | inactive |
| O=C(NCC1CCCO1)c1cc2ccccc2oc1=O (stereo not drawn) | inactive |
| NS(=O)(=O)c1ccc(CCNC(=O)CCS(=O)(=O)c2ccc(Br)cc2)cc1 | inactive |
| CC(OC(=O)/C=C/c1ccco1)C(=O)NC1CCCCC1 (stereo not drawn) | inactive |
| CC(=O)Nc1ccc(NC(=O)C(C)OC(=O)CCc2c[nH]c3ccccc23)cc1 (stereo not drawn) | inactive |
| O=c1ccc2c(-c3ccccc3S(=O)(=O)O)c3ccc(O)c(O)c3oc-2c1O | inactive |
| CCOc1ccccc1C(O)C1=CC(=O)c2ccccc2C1=O (stereo not drawn) | inactive |
| CCOc1cccc(C(=O)Nc2ccccc2OC(F)F)c1 | inactive |
| CC(=O)Nc1nnc(SCC(=O)N2CCCc3ccccc32)s1 | inactive |
| O=C(Nc1ccc(F)c(Cl)c1)c1cccnc1 | inactive |
| Clc1ccc2c(c1)nc1n2CCCC1 | inactive |
| FC(F)Oc1ccccc1NC(=S)Nc1cccnc1 | inactive |
| CN(C)c1nc(N)nc(CSc2nc3c(c(=O)n(C)c(=O)n3C)n2Cc2ccccc2F)n1 | inactive |
| CCS(=O)(=O)c1ccc2oc(Nc3cccc(OC)c3)nc2c1 | inactive |
| CC(C)(C)c1nnc(NC(=O)c2ccc(Cl)nc2)s1 | inactive |
| CC1CCN(S(=O)(=O)c2ccc(C(=O)NCc3ccc4c(c3)OCO4)cc2)CC1 | inactive |

| SMILES | outcome |
| --- | --- |
| Cc1cccc(N/N=C/c2ccc(O)c(O)c2O)c1 | inactive |
| CCn1c(C)nc2cc(C(=O)N/N=C/c3ccc(O)c(O)c3O)ccc21 | inactive |
| Cc1cc(C)c2c(c1)[C@@H]1C=CC[C@@H]1[C@H](c1ccc(S(=O)(=O)N3CCOCC3)cc1)N2 | inactive |
| Cc1oc(-c2ccccc2)nc1C(=O)OCC(=O)NCc1ccc(F)cc1 | inactive |
| CCC1(C(N)=O)CC2C=CC1C2 (stereo not drawn) | inactive |
| Cc1ccc(NC(=O)CCCCCC2NC(=O)NC2C)cc1 (stereo not drawn) | inactive |
| O=C(CN1C(=O)c2ccccc2C1=O)NCC(=O)OCC(=O)c1cccc([N+](=O)[O-])c1 | inactive |
| C=C(C)C(=O)Nc1ccc2c(c1)OCCOCCOCCO2 | inactive |
| O=C(O)CCc1ccc(S(=O)(=O)Nc2cc(C(F)(F)F)ccc2N2CCCC2)cc1 | inactive |
| CCCCNC(=O)CN1C(=O)CSc2ccc(S(=O)(=O)N3CCOCC3)cc21 | inactive |
| CCNC(=S)Nc1ccc(N(c2ccccc2)C(C)C)cc1 | inactive |
| Cc1c(Cl)cccc1NC(=O)CC(Cc1ccccc1)C(=O)O (stereo not drawn) | inactive |
| CCN(CC)c1ccc(NC(=O)c2c(C)noc2C)cc1 | inactive |
| CCCC(=O)NNC(=O)Nc1ccccc1 | inactive |
| CSc1nc(N2CCOCC2)c2c3c(sc2n1)CCC3 | inactive |
| Cc1nn(CC(=O)Nc2ccccn2)c(C)c1Br | inactive |
| CC(=O)c1ccc(N2CCN(C(=O)c3ccc4c(c3)OCO4)CC2)cc1 | inactive |
| CC(C)(CS(=O)(=O)[O-])NC(=O)CC[N+](C)(C)CCO | inactive |
| CCOc1cc(N2CCOCC2)c(OCC)cc1NC(=O)CSc1ncn[nH]1 | inactive |
| CCOc1ccc(S(=O)(=O)N2CC(=O)Nc3ccccc32)cc1C#N | inactive |
| O=C(N/N=C/C=C/c1ccco1)c1cccs1 | inactive |
| O=C(CSc1nc2cc([N+](=O)[O-])ccc2n1-c1ccccc1)NCc1ccc2c(c1)OCO2 | inactive |

| SMILES | outcome |
| --- | --- |
| COCCCN1C(=O)N(c2ccc(F)cc2)C(=O)C1CC(=O)Nc1ccc(OC)cc1 (stereo not drawn) | inactive |
| Cc1ccc(S(=O)(=O)OCC(=O)Nc2ccc(C(=O)O)c(O)c2)cc1 | inactive |
| CC(C)CCN1CCN(Cc2cccn2-c2cccnc2)CC1CCO (stereo not drawn) | inactive |
| NS(=O)(=O)c1ccc(NC(=O)COC(=O)c2cc(Cl)ccc2[N+](=O)[O-])cc1 | inactive |
| Cc1cc(NC(=O)C2CCCC2)n(-c2nc3ccccc3[nH]2)n1 | inactive |
| CCN(c1ccc(NC(=O)COC(=O)c2ccc([N+](=O)[O-])o2)cc1)C(C)C | inactive |
| CSc1ccc(/C=N/n2c(C3CCCCC3)n[nH]c2=S)cc1 | inactive |
| NS(=O)(=O)c1ccc(N=Nc2ccc(=O)[nH]c2O)cc1 | inactive |
| O=C(O)c1cccc2c1Oc1ccccc1S2(=O)=O | inactive |
| CC(C)(C)CN1CCNC(=O)C1CC(=O)NCCc1ccccc1C(F)(F)F (stereo not drawn) | inactive |
| CCCCC1=CC2=CC(=O)C(C)(OC(=O)C3CCCC3)C(=O)C2=CO1 (stereo not drawn) | inactive |
| Cc1cccc(OCc2nc(C)cc(=O)[nH]2)c1 | inactive |
| OC(c1ccc(Cl)cc1)C(O)c1nc2ccccc2[nH]1 (stereo not drawn) | inactive |
| COc1ccc(NC(=O)c2cc(-c3ccco3)nc3ccccc23)cc1S(=O)(=O)N1CCOCC1 | inactive |
| COc1ccc(N(CC(=O)NCc2ccccc2C)S(=O)(=O)c2ccc(C)cc2)cc1OC | inactive |
| CCc1cccc(CC)c1-n1c(SCC(=O)N2CCCc3ccccc32)nc(O)cc1=O | inactive |
| CCc1ccc(-c2nc(SCC(=O)NC3CCS(=O)(=O)C3)n[nH]2)cc1 (stereo not drawn) | inactive |
| O=C(CSc1ncnc2ccccc12)Nc1cccc(S(=O)(=O)N2CCOCC2)c1 | inactive |
| O=C(CCCCCCC(=O)NCc1ccccc1)NCc1ccccc1 | inactive |
| COc1ccccc1NC(=O)CN(Cc1ccco1)C(=O)c1cccs1 | inactive |
